Test results reported in paper PMC8159961, “Exploring protein hotspots by optimized fragment pharmacophores” (Nature Communications, 2021).

These compounds were tested against thrombin (human, UniProt P00734) (assay: primary screen, binary call; higher = more effect of the substance). Details: 200 µM; call rule not given here.
Design: screenings were carried out in duplicate in one independent experiment
Protocol: Protease inhibitory assays were performed in transparent microtiter plates in a final volume of 200 µL with the use of chromogenic substrates. The reaction rates in the absence and in the presence of the inhibitor were measured; screenings were carried out in duplicate in one independent experiment and Ki values were determined in triplicate in two independent experiments.

Thrombin, inactive:
O=C(O)c1ccc(CN2CCOCC2)cc1 0
CCc1nccn1CC(=O)O 0
COc1ccccc1C1CCNCC1 0
c1ccc(-c2ccncc2)cc1 0
NC1CCc2ccccc21 (stereo not shown) 0
Oc1ccccc1N1CCCCC1 0
CC(=O)c1ccc2c(c1)CCCN2 0
O=C(c1ccccc1)N1CCC(CO)CC1 0
CC1C(=O)NC(=O)N1c1ccc(Cl)cc1 (stereo not shown) 0
CC1(C)OC(=O)c2cc(Br)c(O)cc2O1 0
O=C(Nc1ccccc1)C1CC1 0
O=C1CCN(c2ccncc2)CC1 0
COC(=O)c1c(C)nc(C2CC2)[nH]c1=O 0
N[C@H]1c2ccccc2C[C@H]1CO 0
Cc1ccc(CCNc2ccccc2)cn1 0
CCc1ccc(NC2=NCCCS2)cc1 0
Cc1cc(-c2ccccc2)n[nH]1 0
CS(=O)(=O)c1ccc(N2CCNCC2)cc1 0
Oc1ccc(-n2cncn2)cc1 0
O=C1CCCc2occc21 0
O=C1CNCCN1c1ccccc1 0
Cn1c(CO)nc2ccccc21 0
N#Cc1ccc2ncsc2c1 0
O=C(O)CC1CCC(=O)N1 (stereo not shown) 0
CC(=O)c1ccc2c(c1)CNCC2 0
O=C(c1ccncc1)N1CCNCC1 0
Brc1ccc(-c2ccon2)cc1 0
NC(c1ccccc1)c1ccccc1 0
Cc1cnc(C(F)(F)F)cn1 0
O=c1ccc2c([nH]1)CCCC2 0
COc1cccc(NC2=NCCCCC2)c1 0
CCn1cnc2ccccc21 0
CCCN1C(=O)CC(=O)NC1=S 0
O=c1[nH]c2c(s1)CCC2 0
CCN(CC)c1cccc(C)c1 0
O=C1CC(CSc2ccc(Cl)cc2)=NN1 0
O=C1CSC(Nc2ccc(F)cc2)=N1 0

Thrombin, active:
Nc1nnc(-c2cccs2)[nH]1 1
CC(=O)c1sc(-c2ccc(O)cc2)nc1C 1
CC1CCc2sc(C(=O)O)cc2C1 (stereo not shown) 1
